Common to all, as to design: scale not given: direction of the effect not stated beside the values
In assay [1] the target is Protein translocase subunit SecA (Escherichia coli (strain K12)) (UniProt P10408). The assay can be described thus: Assay to Identify E. coli SecA ATPase Inhibitors. It is filed as functional. To be noted: 30 µM.
Assay [2] addresses T1, Ubiquitin-activating enzyme e1, putative (Leishmania donovani (strain BPK282A1)) (UniProt E9BSI1).
T1 sequence (whole entry): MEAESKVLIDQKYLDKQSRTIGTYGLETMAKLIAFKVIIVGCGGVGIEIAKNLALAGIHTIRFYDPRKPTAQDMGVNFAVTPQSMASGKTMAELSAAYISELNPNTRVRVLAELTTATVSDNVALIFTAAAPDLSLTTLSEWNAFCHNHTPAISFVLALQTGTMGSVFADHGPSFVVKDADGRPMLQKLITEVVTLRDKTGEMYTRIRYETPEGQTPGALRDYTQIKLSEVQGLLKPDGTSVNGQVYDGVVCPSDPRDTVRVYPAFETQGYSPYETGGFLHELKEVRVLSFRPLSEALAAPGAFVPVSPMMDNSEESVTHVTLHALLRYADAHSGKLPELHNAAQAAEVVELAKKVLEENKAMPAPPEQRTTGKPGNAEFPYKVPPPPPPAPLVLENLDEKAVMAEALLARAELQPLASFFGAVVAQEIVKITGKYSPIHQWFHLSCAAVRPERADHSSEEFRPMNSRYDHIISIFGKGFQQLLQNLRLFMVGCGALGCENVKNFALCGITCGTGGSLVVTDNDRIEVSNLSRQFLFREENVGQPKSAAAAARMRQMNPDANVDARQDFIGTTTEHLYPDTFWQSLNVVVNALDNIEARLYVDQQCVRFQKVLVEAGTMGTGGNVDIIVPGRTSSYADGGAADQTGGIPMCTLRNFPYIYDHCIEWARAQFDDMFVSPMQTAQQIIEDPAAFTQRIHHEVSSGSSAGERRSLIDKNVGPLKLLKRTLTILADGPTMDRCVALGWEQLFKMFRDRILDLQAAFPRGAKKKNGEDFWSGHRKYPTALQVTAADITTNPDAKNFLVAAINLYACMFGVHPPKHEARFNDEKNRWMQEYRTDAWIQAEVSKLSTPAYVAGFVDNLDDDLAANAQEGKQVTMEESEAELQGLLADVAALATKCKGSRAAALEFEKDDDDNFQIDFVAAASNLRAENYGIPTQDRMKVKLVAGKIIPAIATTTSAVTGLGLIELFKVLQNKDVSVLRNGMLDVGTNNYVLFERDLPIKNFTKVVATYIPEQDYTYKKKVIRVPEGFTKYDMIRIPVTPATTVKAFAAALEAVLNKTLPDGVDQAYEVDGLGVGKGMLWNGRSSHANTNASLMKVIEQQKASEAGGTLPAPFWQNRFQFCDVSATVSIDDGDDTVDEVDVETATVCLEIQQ
Kind of assay: Leishmania donovani Ubiquitin Activating Enzyme (LdE1). In kind it is functional. To be noted: 30 µM.

Assay [3] has as its target AMP-activated protein kinase, AMPK (Homo sapiens) (UniProt P54646+O43741+P54619+Q9UGJ0+Q9Y478+Q13131+Q9UGI9). The assay can be described thus: AMP-dependent Kinase enzyme assay. An in vitro enzyme assay that detects ADP turnover that is directly proportional to AMPK activity. This uses naive AMPK that is activated during the assay with MK-8722. Conditions: 30 µM. It is filed as functional.

Assay [4] concerns the target Sialic acid-binding Ig-like lectin 9 (Homo sapiens) (UniProt Q9Y336). Kind of assay: Hs-Siglec9 ALPHAscreen SOP 20170721. To be noted: 10 µM.
The test system of a further assay is Trypanosoma cruzi. The assay can be described thus: Trypanosoma cruzi phosphomannomutase and mannose-1-phosphate guanylyltransferase assay. To be noted: 10 µM. It is filed as functional.
Assay [5] addresses T2, Arginase-2, mitochondrial (Homo sapiens) (UniProt P78540).
T2 sequence (whole entry): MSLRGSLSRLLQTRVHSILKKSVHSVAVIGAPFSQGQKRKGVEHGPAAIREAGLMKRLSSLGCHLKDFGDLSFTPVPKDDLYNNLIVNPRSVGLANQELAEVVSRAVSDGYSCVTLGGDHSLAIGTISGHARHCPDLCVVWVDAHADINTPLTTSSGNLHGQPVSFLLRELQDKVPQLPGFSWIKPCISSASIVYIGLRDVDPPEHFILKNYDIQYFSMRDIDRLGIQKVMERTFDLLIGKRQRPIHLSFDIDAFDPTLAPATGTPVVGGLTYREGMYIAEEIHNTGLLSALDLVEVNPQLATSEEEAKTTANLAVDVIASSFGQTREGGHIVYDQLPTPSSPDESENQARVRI
Kind of assay: in vitro enzyme assay to detect the production of urea directly proportional to the activity of Arginase II. Also: in the data most compounds retested in dose-response had high values. It is filed as functional. To be noted: 33.3 µM.

The target of assay [6] is T3, Proteasome subunit beta (Trypanosoma cruzi) (UniProt O96673).
T3 sequence (whole entry): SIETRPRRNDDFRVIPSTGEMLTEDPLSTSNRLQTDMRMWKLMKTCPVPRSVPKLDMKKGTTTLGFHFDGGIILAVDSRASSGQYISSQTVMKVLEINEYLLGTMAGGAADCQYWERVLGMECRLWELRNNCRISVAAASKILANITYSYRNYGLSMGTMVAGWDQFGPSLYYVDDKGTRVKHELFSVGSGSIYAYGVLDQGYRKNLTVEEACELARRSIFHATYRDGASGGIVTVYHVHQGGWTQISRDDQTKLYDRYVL
The assay can be described thus: Trypanosoma cruzi proteasome chymotrypsin-like activity (TcProtChymo) assay. Also: in the data most compounds retested in dose-response had high values. In kind it is functional. To be noted: 9.37 µM.

The species named for another assay is Homo sapiens. The assay can be described thus: To identify inhibition of the IFN signalling (Jak-Stat) pathway via expression of an eGFP reporter gene under the control of an IFN-stimulated response element (ISRE) containing MxA promoter. In kind it is functional. Conditions: 30 µM. In general terms: Reporter assays use an easily measured gene product as a stand-in for the process of interest.

Assay [7] has as its target T4, Tyrosyl-tRNA synthetase, putative (Trypanosoma cruzi (strain CL Brener)) (UniProt Q4DSP6).
T4 sequence (whole entry): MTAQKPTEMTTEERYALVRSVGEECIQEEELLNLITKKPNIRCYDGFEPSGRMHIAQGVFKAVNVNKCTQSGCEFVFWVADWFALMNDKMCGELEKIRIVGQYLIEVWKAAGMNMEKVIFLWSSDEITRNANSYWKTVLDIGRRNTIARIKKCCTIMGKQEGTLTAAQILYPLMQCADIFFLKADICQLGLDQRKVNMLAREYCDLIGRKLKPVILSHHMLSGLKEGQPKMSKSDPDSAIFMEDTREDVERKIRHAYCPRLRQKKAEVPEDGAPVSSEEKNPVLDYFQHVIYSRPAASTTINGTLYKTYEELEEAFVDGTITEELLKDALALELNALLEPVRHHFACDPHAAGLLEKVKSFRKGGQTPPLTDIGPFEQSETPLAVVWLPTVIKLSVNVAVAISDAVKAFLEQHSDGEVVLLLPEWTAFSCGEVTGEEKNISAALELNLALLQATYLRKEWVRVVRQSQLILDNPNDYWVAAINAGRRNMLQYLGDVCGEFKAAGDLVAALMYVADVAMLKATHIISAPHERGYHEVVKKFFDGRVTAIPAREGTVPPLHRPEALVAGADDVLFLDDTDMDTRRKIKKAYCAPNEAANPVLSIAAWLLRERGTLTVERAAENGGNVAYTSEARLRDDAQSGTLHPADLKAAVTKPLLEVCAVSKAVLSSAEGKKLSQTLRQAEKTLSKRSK
The assay can be described thus: Trypanosoma cruzi tyrosyl tRNA synthetase (TcYRS) _High Tyrosine SOP. Also: in the data most compounds retested in dose-response had high values. It is filed as functional. To be noted: 30 µM.

In assay [8] the target is T4, Tyrosyl-tRNA synthetase, putative (Trypanosoma cruzi (strain CL Brener)). The assay can be described thus: Trypanosoma cruzi tyrosyl tRNA synthetase (TcYRS) SOP. It is filed as functional. Conditions: 30 µM.
Assay [9] concerns the target Chromo domain-containing protein 1 (Saccharomyces cerevisiae (strain ATCC 204508 / S288c) (Baker's yeast)) (UniProt P32657). The assay can be described thus: ScCHD-1 Enzyme Inhibition Assay. Also: in the data most compounds retested in dose-response had high values. It is filed as functional. To be noted: 30 µM.

For some of these results: Potency and affinity values are given separately.

Chain of Chromo domain-containing protein 1 (Saccharomyces cerevisiae (strain ATCC 204508 / S288c) (Baker's yeast)) (P32657 whole entry, the tested form may be a part): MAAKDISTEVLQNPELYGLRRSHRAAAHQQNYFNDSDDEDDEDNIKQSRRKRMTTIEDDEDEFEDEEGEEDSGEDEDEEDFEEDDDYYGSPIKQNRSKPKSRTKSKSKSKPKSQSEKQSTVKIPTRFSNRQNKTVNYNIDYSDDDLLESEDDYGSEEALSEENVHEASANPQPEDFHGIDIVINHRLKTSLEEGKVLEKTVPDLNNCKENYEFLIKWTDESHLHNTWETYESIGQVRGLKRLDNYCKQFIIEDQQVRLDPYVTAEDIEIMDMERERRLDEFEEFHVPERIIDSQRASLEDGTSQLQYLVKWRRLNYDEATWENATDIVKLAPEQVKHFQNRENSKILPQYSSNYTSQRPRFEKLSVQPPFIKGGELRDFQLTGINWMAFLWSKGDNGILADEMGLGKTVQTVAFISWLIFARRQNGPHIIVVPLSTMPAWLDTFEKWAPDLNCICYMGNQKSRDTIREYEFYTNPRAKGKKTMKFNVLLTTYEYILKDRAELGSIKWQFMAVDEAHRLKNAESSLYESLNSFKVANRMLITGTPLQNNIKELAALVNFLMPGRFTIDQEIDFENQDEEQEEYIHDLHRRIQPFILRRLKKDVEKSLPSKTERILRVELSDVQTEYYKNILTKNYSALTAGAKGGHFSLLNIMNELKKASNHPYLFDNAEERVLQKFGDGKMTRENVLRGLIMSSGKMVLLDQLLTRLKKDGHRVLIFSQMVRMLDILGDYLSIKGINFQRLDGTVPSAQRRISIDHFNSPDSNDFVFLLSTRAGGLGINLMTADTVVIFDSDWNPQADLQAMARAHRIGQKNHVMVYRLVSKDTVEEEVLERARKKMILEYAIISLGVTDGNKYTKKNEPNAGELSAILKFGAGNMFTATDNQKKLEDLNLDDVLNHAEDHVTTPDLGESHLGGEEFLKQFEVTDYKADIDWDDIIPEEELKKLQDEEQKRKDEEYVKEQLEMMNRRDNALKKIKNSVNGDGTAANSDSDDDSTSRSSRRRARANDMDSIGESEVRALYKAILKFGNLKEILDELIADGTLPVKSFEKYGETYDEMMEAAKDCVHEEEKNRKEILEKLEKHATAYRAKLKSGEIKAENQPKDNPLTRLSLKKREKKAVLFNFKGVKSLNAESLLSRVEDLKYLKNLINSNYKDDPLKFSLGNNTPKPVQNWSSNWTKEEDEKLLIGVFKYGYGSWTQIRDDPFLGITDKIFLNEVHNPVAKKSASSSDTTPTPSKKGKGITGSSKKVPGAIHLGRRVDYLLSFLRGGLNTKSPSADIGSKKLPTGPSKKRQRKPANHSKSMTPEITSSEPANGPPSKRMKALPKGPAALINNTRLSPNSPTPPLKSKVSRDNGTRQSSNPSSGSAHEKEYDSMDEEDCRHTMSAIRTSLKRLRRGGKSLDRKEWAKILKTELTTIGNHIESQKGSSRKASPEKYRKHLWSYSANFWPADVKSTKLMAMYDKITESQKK
Chain of Protein translocase subunit SecA (Escherichia coli (strain K12)) (P10408 whole entry): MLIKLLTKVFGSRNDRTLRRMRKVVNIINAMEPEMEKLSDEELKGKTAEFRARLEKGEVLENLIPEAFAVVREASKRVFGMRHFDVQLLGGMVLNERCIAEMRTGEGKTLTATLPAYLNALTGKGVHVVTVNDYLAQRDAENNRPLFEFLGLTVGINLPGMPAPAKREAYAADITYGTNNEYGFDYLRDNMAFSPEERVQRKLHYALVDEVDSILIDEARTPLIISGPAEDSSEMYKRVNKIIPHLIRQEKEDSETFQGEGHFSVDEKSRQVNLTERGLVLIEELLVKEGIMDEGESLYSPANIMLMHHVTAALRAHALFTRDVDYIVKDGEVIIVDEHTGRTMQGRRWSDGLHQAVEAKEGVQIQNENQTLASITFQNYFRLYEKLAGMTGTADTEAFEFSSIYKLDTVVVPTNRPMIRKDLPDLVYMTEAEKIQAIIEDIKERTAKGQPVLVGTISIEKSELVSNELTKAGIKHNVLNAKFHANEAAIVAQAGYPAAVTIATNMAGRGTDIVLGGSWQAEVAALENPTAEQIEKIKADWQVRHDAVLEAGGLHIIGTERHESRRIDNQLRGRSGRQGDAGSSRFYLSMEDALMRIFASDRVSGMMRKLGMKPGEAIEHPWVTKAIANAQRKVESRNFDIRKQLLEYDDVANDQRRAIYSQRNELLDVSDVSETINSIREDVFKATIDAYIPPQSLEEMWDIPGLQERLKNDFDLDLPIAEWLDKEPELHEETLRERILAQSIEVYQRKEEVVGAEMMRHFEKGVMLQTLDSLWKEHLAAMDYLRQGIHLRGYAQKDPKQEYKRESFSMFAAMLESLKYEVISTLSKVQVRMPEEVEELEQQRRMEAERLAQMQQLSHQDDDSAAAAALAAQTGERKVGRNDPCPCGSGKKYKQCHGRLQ
Chain of Sialic acid-binding Ig-like lectin 9 (Homo sapiens) (Q9Y336 whole entry): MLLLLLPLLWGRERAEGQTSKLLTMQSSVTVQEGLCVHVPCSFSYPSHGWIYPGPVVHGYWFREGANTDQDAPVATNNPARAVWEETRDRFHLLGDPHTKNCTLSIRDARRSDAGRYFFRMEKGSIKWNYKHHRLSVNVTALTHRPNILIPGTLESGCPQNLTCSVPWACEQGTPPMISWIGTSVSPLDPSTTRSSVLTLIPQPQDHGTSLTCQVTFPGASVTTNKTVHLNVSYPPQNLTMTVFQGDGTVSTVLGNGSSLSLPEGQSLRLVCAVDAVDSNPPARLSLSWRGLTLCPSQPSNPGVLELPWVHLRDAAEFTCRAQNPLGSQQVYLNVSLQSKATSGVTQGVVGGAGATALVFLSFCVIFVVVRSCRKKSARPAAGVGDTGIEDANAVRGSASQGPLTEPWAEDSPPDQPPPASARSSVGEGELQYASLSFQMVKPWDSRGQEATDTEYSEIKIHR

On to `CC(NC(=O)CSCC(=O)Nc1ccccc1)c1ccccc1` (stereo unspecified), for which the Percent Effect in assay [1] is -1.97%; in [2], 2.63%; in assay [3], -2%; in assay [4], -3.2%; in the assay with Trypanosoma cruzi, -0.654%; in assay [5], 1.08%. Besides, the Percent Effect in assay [6] was -0.761%; in the assay listed under Homo sapiens, -13.7%; in [7], 3.45%; in assay [8], 3.7%; in assay [9], 8.03%.

In the case of `CC(C(=O)N1CCC(Nc2cccnn2)CC1)n1ccnc1` (stereo unspecified), the Percent Effect is -2.11% in [1]; 5.41% in assay [2]; -6.39% in [3]; 14.9% in assay [4]; 4.43% with Trypanosoma cruzi; -3.21% in assay [5]. In addition, the Percent Effect in assay [6] was 3.42%; in the assay listed under Homo sapiens it was 11.9%; in assay [7] it was 3.45%; in assay [8] it was 6.17%; in [9] it was -6.18%.

For `O=C1N(Cc2cccc(F)c2F)CCCC1(O)CN1CCCOCC1` (stereo unspecified), the Percent Effect was -6.11% in [1]; -5.33% in assay [2]; -3.73% in assay [3]; 6.26% in assay [4]; 1.46% with Trypanosoma cruzi; 0% in [5]. For the same compound, the Percent Effect in [6] is 5.06%; in the assay listed under Homo sapiens it was 5.93%; in [7] it was 4.92%; in [8], 11.1%; in assay [9], -4.58%.

In the case of `Cc1ccc(NC2CCN(C(=O)Cc3ccc(C#N)cc3)CC2)nn1`, the Percent Effect is -4.53% in assay [1]; 2.7% in assay [2]; -6.02% in assay [3]; 18.2% in assay [4]; 4.81% in the assay on Trypanosoma cruzi; -4.41% in assay [5]. Besides, the Percent Effect in [6] was 3.24%; in the assay filed under Homo sapiens, -19.9%; in assay [7] it was 6.4%; in assay [8], 18.5%; in [9], -10.7%.

On to `CC(C)CN1CCN(C(=O)Nc2cc(C(F)(F)F)c[nH]c2=O)CC1`, for which the Percent Effect in assay [1] is -3.29%; in assay [2], 2.6%; in [3] it was 6.98%; in [4], 4.09%; in the assay on Trypanosoma cruzi it was -2.06%; in assay [5], 2.13%. The Percent Effect in [6] is 3.55%; in the assay listed under Homo sapiens, 20.1%; in assay [7], 5.83%; in assay [8] it was 12.2%; in [9] it was -7.11%.

Consider `Cc1noc(C(C)C)c1C(=O)NCC(c1cccc(F)c1)N(C)C` (stereo unspecified), for which the Percent Effect in assay [1] is 0.211%; in [2] it was -2.53%; in assay [3] it was 0.144%; in assay [4] it was -2.52%; in the assay on Trypanosoma cruzi, -1.6%; in [5], 5.32%. The Percent Effect is -7.45% in [6]; 2.06% in the assay listed under Homo sapiens; 2.46% in assay [7]; -8.86% in assay [8]; 2.02% in assay [9].

With `O=C(c1ccsc1)N1C[C@@H](CN2CCCC2)[C@@H](CO)C1`, the Percent Effect in assay [1] was -10%; in [2] it was 2.67%; in assay [3], -3.05%; in assay [4] it was -2.17%; in the assay on Trypanosoma cruzi, -5.36%; in assay [5] it was -5.21%. In addition, the Percent Effect in [6] was 4.71%; in the assay filed under Homo sapiens, 2.13%; in assay [7], -1.64%; in [8], -1.24%; in assay [9], -4.1%.

`CC(NC(=O)NCC1(O)CCC1)c1ccc(OCC2CC2)c(F)c1` (stereo unspecified): the Percent Effect is -6.25% in assay [1]; 10.5% in assay [2]; 0.839% in assay [3]; 9.9% in assay [4]; 1.85% with Trypanosoma cruzi; -24.9% in assay [5]. Also, the Percent Effect was 10.3% in assay [6]; 14% in the assay listed under Homo sapiens; 3.19% in [7]; 7.79% in assay [8]; -3.31% in assay [9].

Regarding `Cc1nccn1CC1CCCN1CCCc1nc(-c2cccs2)no1` (stereo unspecified), the Percent Effect in assay [1] is -0.0404%; in assay [2], 21.6%; in assay [3], -8.26%; in [4], -4.35%; with Trypanosoma cruzi it was -2.92%; in assay [5], -11.6%. Besides, the Percent Effect in assay [6] worked out at 13.3%; in the assay listed under Homo sapiens, 36.5%; in [7], 3.45%; in assay [8], 13.6%; in assay [9], 2.34%.

In the case of `CC(C)CCN1CCC2(CC1)CN(C(=O)c1cnccn1)CCO2`, the Percent Effect in assay [1] is -4.82%; in [2], 2.67%; in [3], 2.65%; in assay [4], 7.36%; in the assay on Trypanosoma cruzi it was 0.772%; in assay [5] it was -57.9%. In addition, the Percent Effect in [6] is 0.855%; in the assay filed under Homo sapiens it was -13.7%; in assay [7], 4.17%; in [8] it was 12.5%; in assay [9], -3.24%.

As for `Cc1ccc(CNC(=O)NCc2csc(C)n2)cn1`, the Percent Effect in assay [1] was -2.07%; in assay [2] it was 17.7%; in assay [3], -8.56%; in [4] it was -3.48%; in the assay with Trypanosoma cruzi, -3.31%; in [5], 8.37%. Further, the Percent Effect in [6] was -1.56%; in the assay filed under Homo sapiens, 0.522%; in assay [7], 5.42%; in [8] it was 16.5%; in [9] it was -6.06%.

The record behind these values is ChEMBL document CHEMBL3988442, “University of Dundee, Small-Polar-MMV Screening Library” (2021).
